{"source": "PubChem BioAssay AID2289", "about": "(National Center for Advancing Translational Sciences (NCATS), 2010)", "note": "In all, about 340,000 compounds went through this assay and about 3,300 (0.97%) were called active. Inconclusive results (about 9%) are left out. Calls come from the whole dose curve; as a rule, active = well fitted inhibition curve with a large enough effect; inconclusive = small, poorly fitted or top-dose-only effect, or effect the other way; inactive = flat fitted curve, though single readings scatter. The list shows a part of the results. Potency is the fitted concentration of half-maximal effect."}
{"test": "qHTS Assay for Modulators of miRNAs and/or Inhibitors of miR-21; note: nearly all actives have a fitted effect of over 55% in size", "conditions": "HeLa miR-21-FLuc reporter, luciferase luminescence, 48 h; actives lower the signal", "summary_of_the_method": "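HeLa miR-21-FLuc reporter line, endogenous miR-21; 2000 cells/well in DMEM/10% FBS; compound titration up to ~40uM final, 48 h, 37 degree Celsius; luciferase detection reagent, 15 min lysis, CCD luminescence.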"}
{"compound": "Cc1n[nH]c(=S)n1/N=C/c1ccc(OCc2ccc(Cl)cc2Cl)cc1", "Potency": "16.5 µM (active)"}
{"compound": "CCOC(=O)c1cccc(NC(=O)c2cc(CN3CCCC3)on2)c1", "Potency": "2.33 µM (active)"}
{"compound": "Cc1cc(C)cc(NC(=O)c2cc(CN3CCCC3)on2)c1", "Potency": "11.7 µM (active)"}
{"compound": "COc1ccc2c(Sc3ccccc3)c(C(=O)NCCc3ccc(Cl)cc3)[nH]c2c1", "Potency": "0.464 µM (active)"}
{"compound": "O=C(NCCc1ccccc1)c1cccc([N+](=O)[O-])c1", "Potency": "8.26 µM (active)"}
{"compound": "O=C(NCCc1ccccc1)c1ccc(Cl)cc1[N+](=O)[O-]", "Potency": "8.26 µM (active)"}
{"compound": "COc1ccc(C2N=C(c3ccccc3)NO2)cc1OC", "note": "(stereo not given)", "Potency": "5.21 µM (active)"}
{"compound": "N#Cc1ccc(C2N=C(c3ccccc3)NO2)cc1", "note": "(stereo not given)", "Potency": "0.585 µM (active)"}
{"compound": "COc1ccccc1-c1nc(COc2ccc(Cl)cc2Cl)no1", "Potency": "7.36 µM (active)"}
{"compound": "Clc1ccc(OCc2noc(-c3ccsc3)n2)c(Cl)c1", "Potency": "4.14 µM (active)"}
{"compound": "COc1ccccc1/C=C/C=N/n1c(-c2ccccn2)n[nH]c1=S", "Potency": "8.26 µM (active)"}
{"compound": "CCOC(=O)c1c(C)oc2cc(Cl)c(O)c(CN(C)C)c12", "Potency": "14.7 µM (active)"}
{"compound": "O=C(N/N=C/c1ccc(Br)cc1)c1ccc(Br)o1", "Potency": "3.29 µM (active)"}
{"compound": "C/C(=N/NC(=O)c1ccc(Br)o1)c1ccc(C)o1", "Potency": "10.4 µM (active)"}
{"compound": "COc1ccccc1OCc1nc(-c2cccc(C)c2)no1", "Potency": "6.56 µM (active)"}
{"compound": "Cc1ccc(OCc2nc(-c3ccccc3)no2)cc1", "Potency": "5.21 µM (active)"}
{"compound": "COc1cccc(-c2noc(COc3ccccc3Cl)n2)c1", "Potency": "16.5 µM (active)"}
{"compound": "CSc1nc(O)c(/C=C2\\C=Nc3ccccc32)[nH]1", "Potency": "16.5 µM (active)"}
{"compound": "COc1ccc(/C=C2\\OC(=O)c3c(OC)cccc32)cc1OC", "Potency": "2.93 µM (active)"}
{"compound": "COc1cc(/C=C2\\OC(=O)c3c(OC)cccc32)ccc1O", "Potency": "7.36 µM (active)"}
{"compound": "COc1cccc2c1C(=O)O/C2=C/c1ccc2c(c1)OCO2", "Potency": "0.233 µM (active)"}
{"compound": "COc1cccc(/C=N/NC(=O)c2cccc(N3CCCC3=O)c2)c1", "Potency": "5.85 µM (active)"}
{"compound": "c1csc(-c2nc(N3CCCCC3)no2)c1", "Potency": "2.93 µM (active)"}
{"compound": "CCOC(=O)c1sc(=NC(=O)c2cccs2)n(C)c1C", "Potency": "0.293 µM (active)"}
{"compound": "Cc1ccc2c(c1)sc(=NC(=O)c1cccs1)n2C", "Potency": "0.0521 µM (active)"}
{"compound": "CCOC(=O)c1sc(=NC(=O)c2ccc(Cl)s2)n(C)c1C", "Potency": "0.233 µM (active)"}
{"compound": "CCOC(=O)c1sc(=NC(=O)c2ccccc2Br)n(C)c1C", "Potency": "1.04 µM (active)"}
{"compound": "O=C(NC(N1CCOCC1)C(Cl)(Cl)Cl)c1ccco1", "note": "(stereo not given)", "Potency": "2.93 µM (active)"}
{"compound": "O=C(CCc1ccc(S(=O)(=O)NC2CCCCC2)cc1)NCc1ccccn1", "Potency": "7.36 µM (active)"}
{"compound": "Cc1cc(-n2c(SCc3ccccc3F)nc3[nH]ncc3c2=O)ccc1Cl", "Potency": "4.65 µM (active)"}
{"compound": "O=c1c2c3c(sc2ncn1-n1cccc1)CCCCC3", "Potency": "11.7 µM (active)"}
{"compound": "COc1ccc(OC)c2nc(-c3ccc4c(c3)OCO4)ccc12", "Potency": "0.736 µM (active)"}
{"compound": "Cc1c(C(=O)c2ccccc2)oc2ccc3ccccc3c12", "Potency": "2.93 µM (active)"}
{"compound": "CC(=O)c1cc2c(C)c(C(=O)c3ccccc3)oc2cc1O", "Potency": "0.521 µM (active)"}
{"compound": "CCN(CC)S(=O)(=O)c1ccc(-c2cn3ccc(C)cc3n2)cc1", "Potency": "0.927 µM (active)"}
{"compound": "Cc1cc(/C=C(\\C#N)C(=O)Nc2ccccc2F)c(C)[nH]1", "Potency": "0.521 µM (active)"}
{"compound": "O=C(NCCSc1ccccc1)c1ccccc1Cl", "Potency": "1.65 µM (active)"}
{"compound": "Cc1ccccc1SCCNC(=O)c1ccccc1Br", "Potency": "16.5 µM (active)"}
{"compound": "COC(=O)c1sc(NC(=O)COc2ccccc2)nc1C", "Potency": "7.36 µM (active)"}
{"compound": "CNc1nc(C)c(C(=O)OCc2ccccc2)s1", "Potency": "16.5 µM (active)"}
{"compound": "CCOC(=O)c1sc(Nc2ccccc2)nc1C", "Potency": "4.14 µM (active)"}
{"compound": "COC(=O)c1sc(NC(=O)CSc2nnnn2C)nc1C", "Potency": "6.56 µM (active)"}
{"compound": "CCOC(=O)c1sc(Nc2ccccc2Cl)nc1C", "Potency": "4.65 µM (active)"}
{"compound": "CCOC(=O)c1sc(NC(=O)c2ccccc2OC)nc1C", "Potency": "0.261 µM (active)"}
{"compound": "Cc1ccccc1C(=O)N/N=C/c1ccsc1C", "Potency": "2.33 µM (active)"}
{"compound": "Cc1ccccc1/C=N/NC(=O)c1sccc1C", "Potency": "1.47 µM (active)"}
{"compound": "CCC1CCCCN1C(=O)c1cc(-c2ccc(Cl)c(Cl)c2)on1", "note": "(stereo not given)", "Potency": "7.36 µM (active)"}
{"compound": "O=C(c1cc(-c2ccc(Cl)cc2)on1)N1CCCCCC1", "Potency": "1.47 µM (active)"}
{"compound": "c1ccc(-c2cc(-c3ccccc3)on2)cc1", "Potency": "1.04 µM (active)"}
{"compound": "O=C(c1cc(-c2ccc(Cl)cc2)on1)N1CCCC1", "Potency": "0.521 µM (active)"}
{"compound": "O=C(c1cc(-c2ccccc2)on1)N1CCCCCC1", "Potency": "3.29 µM (active)"}
{"compound": "O=C(c1ccccc1-c1nc(-c2ccccc2)no1)N1CCCC1", "Potency": "18.5 µM (active)"}
{"compound": "COc1ccccc1CCC(=O)Nc1ccc(C)cc1Cl", "Potency": "16.5 µM (active)"}
{"compound": "Cc1ccc(Sc2ncccc2COC(=O)NC(C)C)cc1", "Potency": "16.5 µM (active)"}
{"compound": "O=C1N=C(N2CCOCC2)S/C1=C\\C=C/c1ccccc1", "Potency": "10.4 µM (active)"}
{"compound": "Nc1ccc(-c2nc3ccccc3s2)cn1", "Potency": "1.47 µM (active)"}
{"compound": "Nc1ccccc1-c1nc2ccccc2s1", "Potency": "5.85 µM (active)"}
{"compound": "CCOC(=O)c1ccc(N2Cc3ccccc3C2=NC(=O)c2cccs2)cc1", "Potency": "3.29 µM (active)"}
{"compound": "N#Cc1ccc(N2Cc3ccccc3C2=NC(=O)c2cccs2)cc1", "Potency": "8.26 µM (active)"}
{"compound": "Cc1ccc2[nH]c3c(=S)nc[nH]c3c2c1", "Potency": "3.69 µM (active)"}
{"compound": "Cc1cc(C(=O)N/N=C/c2cccc([N+](=O)[O-])c2)c(C)n1-c1ccccc1", "Potency": "6.56 µM (active)"}
{"compound": "CC(C)c1ccc(NC(=O)c2ccccc2NC(=O)C2CC=CCC2C(=O)O)cc1", "note": "(stereo not given)", "Potency": "3.69 µM (active)"}
{"compound": "O=C(Nc1ccc(Cl)c(Cl)c1)c1ccccc1NC(=O)C1CC=CCC1C(=O)O", "note": "(stereo not given)", "Potency": "6.56 µM (active)"}
{"compound": "CN(C)C=NC(=O)c1cc(C(=O)c2ccc(C(C)(C)C)cc2)c[nH]1", "Potency": "0.927 µM (active)"}
{"compound": "Cn1c(CSc2ccccc2)c(C#N)c2ccccc21", "Potency": "14.7 µM (active)"}
{"compound": "Cc1ccc(Nc2nc(/N=C/NO)n[nH]2)cc1C", "Potency": "1.85 µM (active)"}
{"compound": "Cc1ccc(Nc2nc(/N=C/N(C)C)n[nH]2)cc1C", "Potency": "7.36 µM (active)"}
{"compound": "COCn1c(COc2ccc3ccccc3c2)nc2ccccc21", "Potency": "2.07 µM (active)"}
{"compound": "COCn1c(-c2ccc(OC)cc2)nc2ccccc21", "Potency": "3.69 µM (active)"}
{"compound": "C=CCn1c(-c2ccc(N)cc2)nc2ccccc21", "Potency": "4.65 µM (active)"}
